# Test results published in the supplement of paper PMC8728848.
# This excerpt belongs to a sample that is enriched for the strongest signals.
# B1: Adiponectin (Rattus norvegicus), Q8K3R4 (protein)
# chain: MLLLQALLFLLILPSHEGITATEGPGALVPPPKETCAGWMAGIPGYPGHNGIPGRDGRDGTPGEKGEKGDAGVLGPKGDPGDAGMTGAEGPRGFPGTPGRKGEPGEAAYMYHSAFSVGLETRVTVPNVPIRFTKIFYNQQNHYDGSTGKFHCNIPGLYYFSYHITVYMKDVKVSLFKKDKAVLFTYDQYQEKNVDQASGSMLLHLEVGDQVWLQVYGEGDNNGLYADNVNDSTFTGFLLYHDTN
# B2: Neuropilin-1 (Homo sapiens), O14786 (protein)
# chain: FKCMEALGMESGEIHSDQITASSQYSTNWSAERSRLNYPENGWTPGEDSYREWIQVDLGLLRFVTAVGTQGAISKETKKKYYVKTYKIDVSSNGEDWITIKEGNKPVLFQGNTNPTDVVVAVFPKPLITRFVRIKPATWETGISMRFEVYGCKITDYPCSGMLGMVSGLISDSQITSSNQGDRNWMPENIRLVTSRSGWALPPAPHSYINEWLQIDLGEEKIVRGIIIQGGKHRENKVFMRKFKIGYSNNGSDWKMIMDDSKRKAKSFEGNNNYDTPELRTFPALSTRFIRIYPERATHGGLGLRMELLGCEVE
# Experiments:
# Experiment in all cases: glycan array binding signal (z-score within array); higher = stronger binding
# Settings in all cases: glycan notation: IUPAC condensed, linker removed
# [1] = target: Fuc(a1-2)Gal(b1-3)GlcNAc(b1-2)Man(a1-3)[Fuc(a1-2)Gal(b1-3)GlcNAc(b1-2)Man(a1-6)]Man(b1-4)GlcNAc(b1-4)GlcNAc
# Method in brief: (§1)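 The binding signal is a Z-score computed within each array. Data were drawn from 3228 arrays in the Consortium for Functional Glycomics database, restricted to those with a known protein sequence. Scores were averaged over arrays of the same protein sequence at different concentrations or buffers, and over linkers, and negative values can be taken as non-binding.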
# [2] = target: Fuc(a1-2)Gal(b1-3)[Fuc(a1-4)]GlcNAc(b1-2)Man(a1-3)[Fuc(a1-2)Gal(b1-3)[Fuc(a1-4)]GlcNAc(b1-2)Man(a1-6)]Man(b1-4)GlcNAc(b1-4)GlcNAc
# Method in brief: as §1
# [3] = target: Fuc(a1-2)[Gal(a1-4)]Gal(b1-4)GlcNAc
# Method in brief: as §1
# Gal(a1-3)Gal(b1-4)Glc = target: Gal(a1-3)Gal(b1-4)Glc
# Method in brief: as §1
# Gal(a1-4)Gal(b1-4)GlcNAc = target: Gal(a1-4)Gal(b1-4)GlcNAc
# Method in brief: as §1
# Gal(b1-3)GalNAc = target: Gal(b1-3)GalNAc
# Method in brief: as §1
# [4] = target: Gal(b1-4)GlcNAc(a1-6)Gal(b1-4)GlcNAc
# Method in brief: as §1
# [5] = target: Gal(b1-4)GlcNAc(b1-3)Gal(b1-4)GlcNAc(b1-3)Gal(b1-4)GlcNAc
# Method in brief: as §1
# [6] = target: Gal(b1-4)GlcNAc(b1-3)[Gal(b1-4)GlcNAc(b1-6)]Gal(b1-4)GlcNAc
# Method in brief: as §1
# Gal3S(b1-3)GlcNAc = target: Gal3S(b1-3)GlcNAc
# Method in brief: as §1
# [7] = target: Gal3S(b1-3)[Fuc(a1-4)]GlcNAc
# Method in brief: as §1
# Gal3S4S(b1-4)GlcNAc = target: Gal3S4S(b1-4)GlcNAc
# Method in brief: as §1
# Gal6S(b1-4)GlcNAc = target: Gal6S(b1-4)GlcNAc
# Method in brief: as §1
# Gal6S(b1-4)GlcNAc6S = target: Gal6S(b1-4)GlcNAc6S
# Method in brief: as §1
# GalNAc(a1-3)Gal = target: GalNAc(a1-3)Gal
# Method in brief: as §1
# [8] = target: GalNAc(b1-4)GlcNAc(b1-2)Man(a1-3)[GalNAc(b1-4)GlcNAc(b1-2)Man(a1-6)]Man(b1-4)GlcNAc(b1-4)GlcNAc
# Method in brief: as §1
# GlcA(b1-3)GlcNAc = target: GlcA(b1-3)GlcNAc
# Method in brief: as §1
# GlcA(b1-6)Gal = target: GlcA(b1-6)Gal
# Method in brief: as §1
# [9] = target: GlcNAc(b1-4)GlcNAc(b1-4)GlcNAc
# Method in brief: as §1
# [10] = target: Man(a1-3)[Man(a1-6)]Man(a1-6)[Man(a1-3)]Man(b1-4)GlcNAc(b1-4)GlcNAc
# Method in brief: as §1
# Man(b1-4)GlcNAc = target: Man(b1-4)GlcNAc
# Method in brief: as §1
# Neu5Ac(a2-3)Gal = target: Neu5Ac(a2-3)Gal
# Method in brief: as §1
# [11] = target: Neu5Ac(a2-3)Gal(b1-4)[Fuc(a1-3)]GlcNAc
# Method in brief: as §1
# [12] = target: Neu5Ac(a2-6)Gal(b1-4)GlcNAc(b1-2)Man(a1-3)Man(b1-4)GlcNAc(b1-4)GlcNAc
# Method in brief: as §1
# [13] = target: Neu5Ac(a2-6)Gal(b1-4)GlcNAc(b1-2)Man(a1-6)[GlcNAc(b1-2)Man(a1-3)]Man(b1-4)GlcNAc(b1-4)GlcNAc
# Method in brief: as §1
# [14] = target: Neu5Ac(a2-8)Neu5Ac(a2-3)[GalNAc(b1-4)]Gal(b1-4)Glc
# Method in brief: as §1
# [15] = target: Neu5Ac(a2-8)Neu5Ac(a2-8)Neu5Ac(a2-8)Neu5Ac(a2-3)[GalNAc(b1-4)]Gal(b1-4)Glc
# Method in brief: as §1
# [16] = target: Neu5Gc(a2-3)Gal(b1-4)GlcNAc
# Method in brief: as §1
# [17] = target: Fuc(a1-2)Gal(b1-4)GlcNAc(b1-2)Man(a1-3)[Fuc(a1-2)Gal(b1-4)GlcNAc(b1-2)Man(a1-6)]Man(b1-4)GlcNAc(b1-4)GlcNAc
# Method in brief: as §1
# [18] = target: Fuc(a1-2)Gal(b1-4)[Fuc(a1-3)]GlcNAc(b1-2)Man(a1-3)[Fuc(a1-2)Gal(b1-4)[Fuc(a1-3)]GlcNAc(b1-2)Man(a1-6)]Man(b1-4)GlcNAc(b1-4)GlcNAc
# Method in brief: as §1
# [19] = target: Fuc(a1-2)[Gal(a1-3)]Gal(b1-4)GlcNAc(b1-2)Man(a1-3)[Fuc(a1-2)[Gal(a1-3)]Gal(b1-4)GlcNAc(b1-2)Man(a1-6)]Man(b1-4)GlcNAc(b1-4)GlcNAc
# Method in brief: as §1
# [20] = target: Fuc(a1-2)[GalNAc(a1-3)]Gal(b1-4)GlcNAc(b1-2)Man(a1-3)[GalNAc(a1-3)[Fuc(a1-2)]Gal(b1-4)GlcNAc(b1-2)Man(a1-6)]Man(b1-4)GlcNAc(b1-4)GlcNAc
# Method in brief: as §1
# [21] = target: Fuc(a1-3)[Gal(b1-4)]Glc6S
# Method in brief: as §1
# [22] = target: Fuc(a1-3)[Gal(b1-4)]GlcNAc
# Method in brief: as §1
# [23] = target: Fuc(a1-3)[Gal(b1-4)]GlcNAc(b1-2)Man(a1-3)[Fuc(a1-3)[Gal(b1-4)]GlcNAc(b1-2)Man(a1-6)]Man(b1-4)GlcNAc(b1-4)GlcNAc
# Method in brief: as §1
# [24] = target: Fuc(a1-3)[Gal3S(b1-4)]GlcNAc
# Method in brief: as §1
# Gal(a1-6)Glc = target: Gal(a1-6)Glc
# Method in brief: as §1
# [25] = target: Gal(b1-3)Gal(b1-4)GlcNAc(b1-2)Man(a1-3)[Gal(b1-3)Gal(b1-4)GlcNAc(b1-2)Man(a1-6)]Man(b1-4)GlcNAc(b1-4)GlcNAc
# Method in brief: as §1
# [26] = target: Gal(b1-3)[Neu5Ac(a2-6)]GalNAc
# Method in brief: as §1
# [27] = target: Gal(b1-4)GalNAc(b1-3)[Fuc(a1-2)]Gal(b1-4)GlcNAc
# Method in brief: as §1
# Gal(b1-4)Glc = target: Gal(b1-4)Glc
# Method in brief: as §1
# [28] = target: Gal(b1-4)GlcNAc(b1-2)Man(a1-3)[Man(a1-6)]Man(b1-4)GlcNAc(b1-4)GlcNAc
# Method in brief: as §1
# [29] = target: Gal(b1-4)GlcNAc(b1-3)Gal(b1-4)GlcNAc
# Method in brief: as §1
# [30] = target: Gal3S(b1-4)[Fuc(a1-3)]Glc
# Method in brief: as §1
# Gal4S(b1-4)GlcNAc = target: Gal4S(b1-4)GlcNAc
# Method in brief: as §1
# [31] = target: GlcNAc(a1-4)Gal(b1-4)GalNAc
# Method in brief: as §1
# [32] = target: GlcNAc(a1-4)Gal(b1-4)GlcNAc(b1-3)Gal(b1-4)GlcNAc
# Method in brief: as §1
# [33] = target: GlcNAc(b1-2)Man(a1-3)[GlcNAc(b1-2)Man(a1-6)]Man(b1-4)GlcNAc(b1-4)GlcNAc
# Method in brief: as §1
# [34] = target: Man(a1-3)[Man(a1-6)]Man(b1-4)GlcNAc(b1-4)GlcNAc
# Method in brief: as §1
# [35] = target: Neu5Ac(a2-3)Gal(b1-3)GalNAc
# Method in brief: as §1
# [36] = target: Neu5Ac(a2-3)Gal(b1-3)[Fuc(a1-4)]GlcNAc(b1-3)Gal(b1-4)[Fuc(a1-3)]GlcNAc
# Method in brief: as §1
# [37] = target: Neu5Ac(a2-3)Gal(b1-4)[Fuc(a1-3)]GlcNAc(b1-6)[Gal(b1-3)]GalNAc
# Method in brief: as §1
# [38] = target: Neu5Ac(a2-6)Gal(b1-4)GlcNAc
# Method in brief: as §1
binder,measurement,setting,value
B1,glycan array binding signal (z-score),[1],4.69
same,glycan array binding signal (z-score),[2],2.87
same,glycan array binding signal (z-score),[3],-0.75
same,glycan array binding signal (z-score),Gal(a1-3)Gal(b1-4)Glc,2.17
same,glycan array binding signal (z-score),Gal(a1-4)Gal(b1-4)GlcNAc,-0.311
same,glycan array binding signal (z-score),Gal(b1-3)GalNAc,-0.573
same,glycan array binding signal (z-score),[4],-0.335
same,glycan array binding signal (z-score),[5],3.09
same,glycan array binding signal (z-score),[6],0.332
same,glycan array binding signal (z-score),Gal3S(b1-3)GlcNAc,-0.814
same,glycan array binding signal (z-score),[7],1.13
same,glycan array binding signal (z-score),Gal3S4S(b1-4)GlcNAc,0.706
same,glycan array binding signal (z-score),Gal6S(b1-4)GlcNAc,1.04
same,glycan array binding signal (z-score),Gal6S(b1-4)GlcNAc6S,-0.915
same,glycan array binding signal (z-score),GalNAc(a1-3)Gal,2.96
same,glycan array binding signal (z-score),[8],4.32
same,glycan array binding signal (z-score),GlcA(b1-3)GlcNAc,-0.577
same,glycan array binding signal (z-score),GlcA(b1-6)Gal,-0.389
same,glycan array binding signal (z-score),[9],4.87
same,glycan array binding signal (z-score),[10],-0.767
same,glycan array binding signal (z-score),Man(b1-4)GlcNAc,0.155
same,glycan array binding signal (z-score),Neu5Ac(a2-3)Gal,0.212
same,glycan array binding signal (z-score),[11],0.007
same,glycan array binding signal (z-score),[12],0.717
same,glycan array binding signal (z-score),[13],-0.838
same,glycan array binding signal (z-score),[14],0.022
same,glycan array binding signal (z-score),[15],0.861
same,glycan array binding signal (z-score),[16],-0.295
B2,glycan array binding signal (z-score),[1],1.14
same,glycan array binding signal (z-score),[17],5.83
same,glycan array binding signal (z-score),[18],4.73
same,glycan array binding signal (z-score),[19],6.43
same,glycan array binding signal (z-score),[20],5.34
same,glycan array binding signal (z-score),[21],0.455
same,glycan array binding signal (z-score),[22],-0.168
same,glycan array binding signal (z-score),[23],10.4
same,glycan array binding signal (z-score),[24],-0.158
same,glycan array binding signal (z-score),Gal(a1-6)Glc,-0.168
same,glycan array binding signal (z-score),[25],6.05
same,glycan array binding signal (z-score),[26],-0.23
same,glycan array binding signal (z-score),[27],-0.281
same,glycan array binding signal (z-score),Gal(b1-4)Glc,-0.292
same,glycan array binding signal (z-score),[28],-0.228
same,glycan array binding signal (z-score),[29],-0.228
same,glycan array binding signal (z-score),[30],0.036
same,glycan array binding signal (z-score),Gal4S(b1-4)GlcNAc,-0.235
same,glycan array binding signal (z-score),Gal6S(b1-4)GlcNAc,-0.225
same,glycan array binding signal (z-score),[8],0.263
same,glycan array binding signal (z-score),GlcA(b1-6)Gal,-0.189
same,glycan array binding signal (z-score),[31],1.27
same,glycan array binding signal (z-score),[32],-0.004
same,glycan array binding signal (z-score),[33],-0.176
same,glycan array binding signal (z-score),[34],-0.133
same,glycan array binding signal (z-score),[35],-0.216
same,glycan array binding signal (z-score),[36],0.065
same,glycan array binding signal (z-score),[37],0.942
same,glycan array binding signal (z-score),[38],-0.254
